From PubChem BioAssay AID488890 (Southern Research Specialized Biocontainment Screening …, 2010) come the findings set out here.

Out of some 320,000 compounds screened, about 1,300 (0.41%) were called active. Roughly 3% stayed inconclusive and do not appear here. The rule behind the calls is not given here. A selection follows. Measured potencies and affinities stand elsewhere.

In general, inhibition refers to the drop in the measured response relative to a control, in per cent.

A short description of this experiment: growth inhibition of non-replicating M. tuberculosis (AID 488890).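 Note: plate controls were DMSO cells for no effect and high antibiotic wells for full effect.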 The note with it: Mycobacterium tuberculosis non-replicating, at 25 µM, stronger effect = higher value.
As to `CCN(CC)S(=O)(=O)c1ccc(NC(=O)c2cccs2)cc1`, the inhibition is -5.05%.

For `O=C(COc1ccccc1C(=O)Nc1ccccc1)c1ccc(F)cc1`, the inhibition was found to be 2.88%.

Regarding `Cc1sc(NC(=O)C2CSC3(C)CCC(=O)N23)nc1-c1ccc(F)cc1` (centres undefined), the inhibition turned out to be 23.3%.

Consider `CNC(=O)C1CCC(=O)N1Cc1ccccc1Cl` (centres undefined), for which the inhibition was -5.58%.

Take `Cc1[nH]c2ccccc2c1CC#N`: the inhibition was -7.72%.

Consider `COC(=O)CNC(=O)COC(=O)/C=C/c1cccs1`, for which the inhibition is -8.45%.

Take `CN(C)c1ccc(C=C2C(=O)OC(C)(C(C)(C)C)OC2=O)cc1` (centres undefined): the inhibition was -8.32%.

`COc1ccc(/C=C2\N=C(C(C)(C)C)OC2=O)c(OC)c1`: the inhibition stood at 64.4%.

Turning to `CCN(C[C@H]1N[C@@](C)(C(=O)OC)[C@H]2C(=O)N(C)C(=O)[C@@H]12)C(=O)C1CCCCC1`, the inhibition amounted to 1.05%.

Regarding `CS(=O)(=O)Nc1ccccc1C(=O)NC1CC2CCC1C2` (centres undefined), the inhibition is -26.9%.

`COc1ccc(NC(=O)Cn2c(=O)n(CC3CCCO3)c(=O)c3cc(OC)c(OC)cc32)cc1OC` (centres undefined): the inhibition turned out to be 3.8%.

For `COC(=O)c1ccccc1OCCOCCOc1cccc2cccnc12`, the inhibition was -0.9%.

Take `O=C1OCCC1Sc1nnc(-c2ccc3c(c2)OCO3)o1` (centres undefined): the inhibition was 0.17%.

For `O=C(c1ccc(Cl)cc1)N1CCCCC(Sc2nnc(-c3ccc4c(c3)OCO4)o2)C1=O` (centres undefined), the inhibition was 17.2%.

For the compound `Cc1ccc(S(=O)(=O)N(C)C)cc1-n1c(SCC(=O)Nc2ccc(F)cc2)nc2ccccc2c1=O`, the inhibition was determined as 26.8%.

Take `COC(=O)c1ccccc1OC(=O)c1cc2ccccc2oc1=O`: the inhibition is 17.4%.

On to `CC(=O)/C=C\c1ccccc1OC(=O)c1cc2ccccc2oc1=O`, for which the inhibition is 18%.

For `Cc1ccc(NC(=O)C2(S(=O)(=O)c3ccc(C)cc3)CC2)cc1`, the inhibition came to 7.01%.

Consider `CCCOc1ccc(C(=O)Nc2ccc(NC(=O)c3cccs3)cc2)cc1`, for which the inhibition is -8.66%.

Take `CCCC(=O)Nc1ccc(C(=O)NNC(=S)NC(=O)c2cccs2)cc1`: the inhibition was -6.93%.

For `COc1ccc(C(=O)NC(=S)NNC(=O)c2ccco2)cc1`, the inhibition worked out at 78.5%.

For the compound `CCCCOc1ccc(C(=O)NCC(=O)NNC(=O)c2ccco2)cc1`, the inhibition was determined as 9.92%.

`c1cnc2c(OCc3cn4cccnc4n3)cccc2c1`: the inhibition was determined as 24.9%.

With `CCC(C(=O)NCc1ccco1)N(C(=O)CNS(=O)(=O)c1ccccc1)C1CCCCC1` (centres undefined), the inhibition was 18.4%.

Turning to `COc1ccc(-n2c(SCC(=O)O)nnc2-c2ccc(NC(=O)c3ccccc3)cc2)cc1`, the inhibition was 9.48%.

Regarding `COc1ccc(-c2nnc(SCc3cc(C)cc(C)c3)o2)cc1`, the inhibition was determined as 42.9%.

As to `COc1ccc(NCc2nnc(-c3ccccc3)o2)cc1`, the inhibition stood at 69.4%.

Take `CCCc1nnc(-c2cc(OC)c(OC)c(OC)c2)o1`: the inhibition came to 7.1%.

With `COc1ccc(-c2ccc(-c3nnc(Cc4ccc(OC)c(OC)c4)o3)cc2)cc1`, the inhibition stood at 15.8%.

In the case of `COc1ccc(-c2nnc(SCC#N)o2)cc1`, the inhibition was 65.7%.

As to `CC(=O)CSc1nnc(Cc2ccc([N+](=O)[O-])cc2)o1`, the inhibition stood at 70.9%.

`CCOc1ccc(-c2nnc(-c3ccc(OC)cc3)o2)cc1`: the inhibition was 53.7%.

For `Cc1nnc(SCc2ccc([N+](=O)[O-])cc2)o1`, the inhibition came to 16.4%.

Consider `Cn1c(=O)c(=O)n(C)c2cc(S(=O)(=O)N3CCOCC3)ccc21`, for which the inhibition was -6.34%.

`COC(=O)c1cc(S(=O)(=O)NCc2ccccc2Cl)c[nH]1`: the inhibition was -3.81%.

Take `Cc1ccc2c(c1)N(S(=O)(=O)c1ccc(CN3C(=O)c4cccnc4C3=O)cc1)CCO2`: the inhibition worked out at 15.3%.

As for `Cn1c(SCc2cccnc2)nc2cccnc21`, the inhibition is -20.7%.

Consider `CC/C(=N\N=C1\SC(C)C(=O)N1Cc1ccco1)c1ccccc1` (centres undefined), for which the inhibition was found to be 32%.

With `COc1ccccc1CNC(=O)c1cnn2c(C(F)F)cc(C)nc12`, the inhibition was found to be 24.9%.

Regarding `COc1ccccc1N1CCN(S(=O)(=O)CCNC(=O)C2CC2)CC1`, the inhibition is -6.08%.

Consider `COc1ccc(-c2cc(C(F)F)n3ncc(C(=O)Nc4cnn(Cc5ccccc5)c4)c3n2)cc1`, for which the inhibition was -6.39%.

As to `c1ccc(CN2CCN(Cc3nnc(-c4ccccc4)o3)CC2)cc1`, the inhibition came to 30.8%.

As for `Cc1cccc(NCc2ccccc2O)c1C`, the inhibition stood at 12.1%.

Regarding `c1ccc(OCc2nnc(-c3ccccc3)o2)cc1`, the inhibition worked out at 62.3%.

For `Fc1ccc(-c2nnc(Cc3nnc(-c4ccc(F)cc4)o3)o2)cc1`, the inhibition was -8.26%.

Regarding `O=[N+]([O-])c1ccc(Cc2nnc(-c3ccc(F)cc3)o2)cc1`, the inhibition was 72.1%.

As for `Clc1ccccc1OCc1nnc(-c2ccccc2Br)o1`, the inhibition was found to be 29.1%.

For `COc1ccc(OC)c(NCc2nnc(-c3ccccc3)o2)c1`, the inhibition stood at 77%.

For `O=[N+]([O-])c1ccc(Cc2nnc(-c3ccccc3Cl)o2)cc1`, the inhibition worked out at 34.9%.

For the compound `O=C(Nc1nn(Cc2ccc(Cl)cc2)cc1Br)c1ccc(COc2ccccc2Cl)o1`, the inhibition amounted to 44.8%.

`CCc1cc(CC)c(/C=N/NC(N)=O)c(CC)c1`: the inhibition was 6.49%.

Turning to `COc1ccc(-n2cnc3sc4c(c3c2=O)CCCC4)cc1`, the inhibition was found to be 26%.

As to `CC(C)c1nnc(NC(=O)CN2C(=O)c3ccccc3C2=O)s1`, the inhibition was -1.11%.

As for `Cc1ccc(-n2ncc(C(=O)N3CCN(C(=O)c4ccco4)CC3)c2C2CCN(C(=O)OC(C)(C)C)CC2)cc1C`, the inhibition is -1.31%.

Turning to `O=C(C1CCC1)N1CCc2cc(S(=O)(=O)NCCCN3CCCCC3)ccc21`, the inhibition is -2.13%.

On to `CCOC(=O)c1c(NC(=O)Nc2ccc(F)cc2)sc2c1CCN(C)C2`, for which the inhibition was determined as 0.96%.

On to `C=CCn1c(O)c(C(CC)=NCCc2c[nH]c3ccccc23)c(=O)[nH]c1=O`, for which the inhibition is 18.7%.

For the compound `Clc1ccc(-c2nnc(C3CC3)o2)cc1`, the inhibition came out at 63%.

As for `O=[N+]([O-])c1cccc(-c2nnc(C3CC3)o2)c1`, the inhibition turned out to be 8.89%.

Consider `COc1cc(NC(=O)c2ccc(Cl)cc2)c(Cl)cc1NC(=O)c1cccnc1`, for which the inhibition was -8.85%.

In the case of `COc1cccc(O)c1CN1CCC(C(=O)Nc2ccc(Oc3cccnc3)cc2)CC1`, the inhibition stood at 19.3%.

`Cc1ccccc1CN1CCC(C(=O)Nc2ccc(Oc3cccnc3)cc2)CC1`: the inhibition came out at 30.1%.

For `CC1Cc2ccccc2N1C(=O)CO/N=C/c1ccccc1OC(F)F` (centres undefined), the inhibition is -12.1%.

As for `C=CCn1c(O)c(N=NC(=O)C(O)c2ccccc2)c2ccccc21` (centres undefined), the inhibition was 15.4%.

`CC(C)(C)NC(=O)CN(C(=O)c1snc(C(=O)NC2CCCCC2)c1N)c1ccc(F)cc1`: the inhibition is -3.77%.

Consider `CC(OC(=O)c1snc(C(=O)NC2CCCCC2)c1N)C(=O)NC(C)(C)C` (centres undefined), for which the inhibition was found to be 48.2%.

With `CCOC(=O)c1snc(C(=O)NC2CCCCC2)c1N`, the inhibition worked out at 64.4%.

On to `CC(OC(=O)c1snc(C(=O)NC2CCCCC2)c1N)C(=O)NC1CCCCC1` (centres undefined), for which the inhibition is -11.8%.

Turning to `C/C(=N\NC(=O)C(C)Nc1cccc(Cl)c1)c1ccc([N+](=O)[O-])cc1` (centres undefined), the inhibition was found to be 6.72%.

For the compound `Cc1ccc2oc(=O)c3cnn(CC(=O)NCCC(C)C)c3c2c1`, the inhibition is -1%.

With `COCCN1C(=O)N[C@@H](c2ccccc2)[C@@H](C(=O)OC)[C@H]1C`, the inhibition is -23.2%.

For the compound `CC(C)NC(=O)C(c1ccc(F)cc1)N(C(=O)CCC(=O)Nc1ccccn1)C1CCCCC1` (centres undefined), the inhibition is -1.84%.

Take `O=C1Nc2ccccc2C1Cc1ccccc1` (centres undefined): the inhibition came to 24.6%.

As for `FC(F)(F)c1cc(CO[C@@H]2CCCN[C@@H]2c2ccccc2)cc(C(F)(F)F)c1`, the inhibition was determined as 63.4%.

In the case of `CCOc1ccc(Br)cc1/C=N/NC(=O)c1ccncc1`, the inhibition came to 73.7%.

In the case of `Cc1cccc(NC(=O)COC(=O)Cc2c[nH]c3ccccc23)c1C`, the inhibition stood at 6.74%.

Turning to `COc1ccc(C(=O)NCCc2c[nH]c3ccccc23)cc1`, the inhibition turned out to be 25.8%.

With `COc1ccc(CNC(=O)CCc2c[nH]c3ccccc23)cc1`, the inhibition was -7.3%.

For the compound `CS(=O)(=O)c1ccc(Cl)c(NC(=O)COC(=O)CCc2c[nH]c3ccccc23)c1`, the inhibition was found to be 74.8%.

On to `Cc1ccc(NC(=O)COC(=O)Cc2c[nH]c3ccccc23)cc1C`, for which the inhibition was 35.7%.

As to `COc1ccc(NC(=O)COC(=O)CCCc2c[nH]c3ccccc23)cc1OC`, the inhibition came to 16.1%.

On to `CS(=O)(=O)c1ccc(Cl)c(NC(=O)COC(=O)Cc2c[nH]c3ccccc23)c1`, for which the inhibition is -10%.

For `O=C(COC(=O)Cc1c[nH]c2ccccc12)Nc1cccc2ccccc12`, the inhibition worked out at 2.45%.

With `CCc1ccccc1N(C(=O)c1snc(C(N)=O)c1N)C(C(=O)NCC1CCCO1)c1ccc(C)o1` (centres undefined), the inhibition amounted to 37.2%.

With `C[C@H]1COC(=O)[C@H](Cc2ccc(F)cc2)C/C=C\C[C@H](CC(=O)NCCO)C(=O)N1`, the inhibition is 6.21%.

Turning to `CCCCN(C(=O)C1CCC1)c1c(N)n(CCC)c(=O)[nH]c1=O`, the inhibition is -13.3%.

As for `COc1cc(OC)c(C2=NOC(C(=O)NCc3cccnc3)C2)cc1Cl` (centres undefined), the inhibition amounted to 2.26%.

Regarding `COc1ccc(NC(=O)c2coc3ccccc23)cc1OC`, the inhibition came out at 48.1%.

With `C[C@H](OC(=O)N1CCN(C(c2ccccc2)c2ccccc2)CC1)[C@@H]1O[C@@]2(C)CCC[C@H]1O2`, the inhibition stood at 3.49%.

Regarding `COCCN1C(=O)c2ccccc2C(C(=O)N2CCN(c3ccccc3)CC2)C1c1ccc(F)cc1` (centres undefined), the inhibition worked out at 30%.

For the compound `Cc1ccnc(NC(=O)CCCc2c[nH]c3ccccc23)c1`, the inhibition came out at 11.4%.

For `NS(=O)(=O)c1cccc(NC(=O)COC(=O)CCCc2c[nH]c3ccccc23)c1`, the inhibition came out at 7.86%.

`CC(=O)Nc1ccc(NC(=O)COC(=O)CCCc2c[nH]c3ccccc23)cc1`: the inhibition was found to be 13.7%.

As to `Cc1ccc(NC(=O)CCc2c[nH]c3ccccc23)nc1`, the inhibition came to 65.6%.

On to `COc1cccc(NC(=O)COC(=O)CCCc2c[nH]c3ccccc23)c1`, for which the inhibition came out at 58.5%.

In the case of `O=C(COC(=O)c1c[nH]c2ccccc12)Nc1ccc([N+](=O)[O-])cc1`, the inhibition was -4.96%.

`COc1ccc2cc(C3CC(c4cccs4)=NN3C(C)=O)c(Cl)nc2c1` (centres undefined): the inhibition was -4.81%.

`CCCCc1nc2c(=O)[nH]c3ccccc3c2o1`: the inhibition was -16.6%.

As to `CCCc1nc2c(=O)[nH]c3ccccc3c2o1`, the inhibition is -9.47%.

Take `CNCc1ccccc1Sc1cccc(O)c1`: the inhibition was -3.89%.

In the case of `CNCc1ccccc1Sc1ccc(O)c(O)c1`, the inhibition is 33.3%.

Consider `CC(=O)Nc1ccc(NC(=O)COc2ccc(-c3ccc(C#N)cc3)cc2)cc1`, for which the inhibition was -7.55%.

On to `CC(=O)NCCOc1ccc2oc3ccccc3c2c1`, for which the inhibition was 5.68%.

In the case of `COc1ccc(CCNC(=O)COc2ccc(-c3ccc(C#N)cc3)cc2)cc1`, the inhibition came out at 72.4%.

In the case of `O=C(O)COc1ccc2oc3ccccc3c2c1`, the inhibition came to 3.49%.

Take `CC(C)N(Cc1ccccc1)C(=O)CC(=O)N(Cc1ccccc1)C(C)C`: the inhibition was found to be 6.28%.

`CCc1ccc(-c2cc(C)no2)cc1S(=O)(=O)Nc1cc(C)ccn1`: the inhibition is -1.42%.

As to `CCOC(=O)N1CCN(C(=O)CN(C)S(=O)(=O)c2ccc(Cl)cc2)CC1`, the inhibition is -17.1%.

With `CSCCC(NC(=O)c1ccco1)C(=O)NC1CCCCCC1` (centres undefined), the inhibition is -8.42%.
